Several values for one entry are separate records, joined by “and”; a condition that tells them apart may be missing. Equal entries are not always repeated. Inconclusive results are not listed. Some compounds were tested as several samples or in several runs, with calls that do not always agree. Activity calls are given as the source filed them. Unless noted, the call rests on the fitted dose curve.

The target of test [1] is Peroxisome proliferator-activated receptor gamma (Homo sapiens) (UniProt P37231). Kind of test: qHTS assay for small molecule agonists of peroxisome proliferator-activated receptor gamma signaling (AID 588536; active means well fitted curve in the direction sought with a large enough effect in the signal ratio, with a control signal flat, not every such curve was filed as active; the % refers to the signal ratio;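 further: 0% = DMSO basal wells and 100% = rosiglitazone at 2 µM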). The method in brief:
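Using GeneBLAzer HEK293 cells, response was quantified by CCF4 fluorescence and normalized between basal DMSO (0%) and rosiglitazone 2 uM (100%); curves yielded half-maximal stimulation concentration and efficacy.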
(Quantitative high-throughput screening tests each substance at several concentrations.)

Test [2] can be described thus: qHTS assay for small molecule agonists of retinoid X receptor alpha signaling (AID 588544). Conditions: HEK293T RXRa-UAS-bla, beta-lactamase reporter, 18 h; 530 nm emission.
The target of test [3] is Retinoic acid receptor RXR-alpha (Homo sapiens) (UniProt P19793). The description is as above.
Retinoic acid receptor RXR-alpha (Homo sapiens), sequence (P19793 whole entry, looked up): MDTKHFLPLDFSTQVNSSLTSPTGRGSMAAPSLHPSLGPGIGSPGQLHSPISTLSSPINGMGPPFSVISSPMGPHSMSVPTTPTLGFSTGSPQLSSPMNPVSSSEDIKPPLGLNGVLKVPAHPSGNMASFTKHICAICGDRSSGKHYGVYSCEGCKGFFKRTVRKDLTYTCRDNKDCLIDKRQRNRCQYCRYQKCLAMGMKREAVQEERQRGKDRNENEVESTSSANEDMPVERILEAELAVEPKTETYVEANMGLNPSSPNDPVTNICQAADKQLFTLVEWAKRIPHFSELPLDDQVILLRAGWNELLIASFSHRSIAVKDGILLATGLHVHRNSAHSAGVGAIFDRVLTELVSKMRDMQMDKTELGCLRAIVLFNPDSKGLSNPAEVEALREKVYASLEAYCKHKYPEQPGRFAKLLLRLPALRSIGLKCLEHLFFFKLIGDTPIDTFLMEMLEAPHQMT
For test [4], the target named is Thyroid hormone receptor beta (Homo sapiens) (UniProt P10828). The test is described as follows: qHTS assay for small molecule agonists of thyroid hormone receptor beta signaling (AID 588545).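 Further: 0% = DMSO only and 100% = 10 nM T3.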 The essentials: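 TR-UAS-bla-GripTite HEK 293 cells in medium with 2% charcoal/dextran FBS, 0.1 mM NEAA and 1 mM sodium pyruvate were treated with titrated compounds for 18 hrs at 37 C. Beta-lactamase reporter was read with CCF4 dye (ex 405, em 460/530 nm); EC50 from Hill fits.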
Thyroid hormone receptor beta (Homo sapiens), sequence (P10828 whole entry, looked up): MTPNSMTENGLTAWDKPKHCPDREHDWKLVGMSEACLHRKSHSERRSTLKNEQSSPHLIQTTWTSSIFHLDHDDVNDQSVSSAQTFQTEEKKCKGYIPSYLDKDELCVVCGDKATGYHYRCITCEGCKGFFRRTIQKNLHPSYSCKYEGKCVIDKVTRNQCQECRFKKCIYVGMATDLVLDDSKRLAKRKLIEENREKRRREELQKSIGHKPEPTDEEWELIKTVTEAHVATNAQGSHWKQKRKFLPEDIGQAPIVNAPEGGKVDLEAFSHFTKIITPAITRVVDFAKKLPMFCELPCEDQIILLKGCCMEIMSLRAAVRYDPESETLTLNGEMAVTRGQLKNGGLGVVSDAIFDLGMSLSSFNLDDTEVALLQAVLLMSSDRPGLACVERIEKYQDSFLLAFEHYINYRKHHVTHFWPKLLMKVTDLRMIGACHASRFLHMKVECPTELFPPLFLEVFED

Test [5] is described as follows: qHTS assay for small molecule antagonists of retinoid X receptor alpha signaling (AID 588546; active means well fitted inhibition curve with a large enough effect in the signal ratio, with a control signal flat, not every such curve was filed as active; the % refers to the signal ratio;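 further: cells stimulated with 9-cis-retinoic acid as agonist; on the % scale 0 is the no-effect control and ±100 the full control effect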). Conditions: HEK293T RXRa-UAS-bla, beta-lactamase ratio, antagonist mode; measured here: W530 green channel, cytotoxicity proxy. The method in brief:
(§1)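 Beta-lactamase reporter inhibition, read as CCF4 fluorescence ratio (ex 405, em 460/530 nm) after 2 h at RT. HEK293T UAS-bla cells, 2500/well, were stimulated with 9-cis-RA at 500 or 100 nM final alongside test compound for 18 h at 37 C.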

Test [6] concerns the target Retinoic acid receptor RXR-alpha (Homo sapiens) (UniProt P19793). The description is as above. Conditions: HEK293T RXRa-UAS-bla, beta-lactamase ratio, antagonist mode. The essentials:
as §1

Test [7] concerns the target Thyroid hormone receptor beta (Homo sapiens) (UniProt P10828). Kind of test: qHTS assay for small molecule antagonists of thyroid hormone receptor beta signaling (AID 588547; active means well fitted inhibition curve with a large enough effect in the signal ratio, with a control signal flat, not every such curve was filed as active; the % refers to the signal ratio;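 further: cells stimulated with 0.4 nM T3 agonist during compound exposure; series mostly up to about 77 µM; on the % scale 0 is the no-effect control and ±100 the full control effect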). Conditions: TR-UAS-bla HEK293, beta-lactamase ratio, antagonist mode, 18 h. The method in brief:
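TR-UAS-bla GripTite HEK293 cells in 2% charcoal/dextran FBS medium; compounds 0.59 nM to 92 uM with T3 at 0.4nM final, 18 h at 37 C. Beta-lactamase read by CCF4 fluorescence (460/530 nm); Hill fits gave IC50 and efficacy.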

Test [8] concerns the target Voltage-gated inwardly rectifying potassium channel KCNH2 (Homo sapiens) (UniProt Q12809). The test is described as follows: qHTS Assay for Small Molecule Inhibitors of the Human hERG Channel Activity (AID 588834; active means well fitted inhibition curve with a large enough effect;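 further: lower thallium flux fluorescence means stronger hERG block; nearly all actives have a fitted effect of over 50% in size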; further: potency means the concentration at half of the fitted maximal effect). The method in brief: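 Step 1: BacMam hERG transduction of U2OS, 4 hrs RT. Step 2: overnight 37 °C, plate 2000 cells/well, 4 hr. Step 3: FluxOR load, compound 10 min, stimulate, read fluorescence.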

Test [9] has as its target Peroxisome proliferator-activated receptor gamma (Homo sapiens) (UniProt P37231). The test is described as follows: qHTS assay for small molecule antagonists of peroxisome proliferator-activated receptor gamma signaling (AID 588537; active means well fitted inhibition curve with a large enough effect in the signal ratio, with a control signal flat, not every such curve was filed as active; the % refers to the signal ratio; further: potency means the concentration at half of the fitted maximal effect). The method in brief: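 Fluorescence at 460 and 530 nm (405 nm excitation) reported beta-lactamase cleavage of CCF4 after 2 h room-temperature loading. HEK293 reporter cells in 1% charcoal/dextran-treated FBS had received compound and rosiglitazone for 16 h.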

Test [10] concerns the target Vitamin D3 receptor (Homo sapiens) (UniProt P11473). Kind of test: qHTS assay for small molecule agonists of vitamin D receptor signaling (AID 588543).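 Further: 0% = DMSO basal and 100% = reference agonist control.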 The essentials:
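Reporter cells (HEK293T, VDR-UAS-bla) were seeded in medium with 2% charcoal-stripped serum and incubated 5 h, then compounds in concentration series were added for 16 h at 37 °C. Stimulation was scaled between DMSO basal and 50 nM 1α,25-dihydroxyvitamin D3.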

Peroxisome proliferator-activated receptor gamma (Homo sapiens), sequence (P37231 whole entry, looked up): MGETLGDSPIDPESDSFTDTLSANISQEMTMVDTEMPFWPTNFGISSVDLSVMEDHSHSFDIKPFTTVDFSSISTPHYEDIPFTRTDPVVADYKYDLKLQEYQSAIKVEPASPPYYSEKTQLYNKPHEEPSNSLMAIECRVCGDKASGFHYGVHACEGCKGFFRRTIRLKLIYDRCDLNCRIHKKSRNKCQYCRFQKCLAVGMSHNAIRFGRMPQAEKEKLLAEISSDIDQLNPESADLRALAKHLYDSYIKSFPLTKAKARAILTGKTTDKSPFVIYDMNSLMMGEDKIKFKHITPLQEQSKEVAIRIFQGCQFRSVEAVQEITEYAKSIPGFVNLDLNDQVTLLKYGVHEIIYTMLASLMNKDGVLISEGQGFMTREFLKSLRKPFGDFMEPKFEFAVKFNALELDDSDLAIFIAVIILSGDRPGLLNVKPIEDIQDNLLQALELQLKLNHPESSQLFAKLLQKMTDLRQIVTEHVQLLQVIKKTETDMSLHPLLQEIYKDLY
Vitamin D3 receptor (Homo sapiens), sequence (P11473 whole entry, looked up): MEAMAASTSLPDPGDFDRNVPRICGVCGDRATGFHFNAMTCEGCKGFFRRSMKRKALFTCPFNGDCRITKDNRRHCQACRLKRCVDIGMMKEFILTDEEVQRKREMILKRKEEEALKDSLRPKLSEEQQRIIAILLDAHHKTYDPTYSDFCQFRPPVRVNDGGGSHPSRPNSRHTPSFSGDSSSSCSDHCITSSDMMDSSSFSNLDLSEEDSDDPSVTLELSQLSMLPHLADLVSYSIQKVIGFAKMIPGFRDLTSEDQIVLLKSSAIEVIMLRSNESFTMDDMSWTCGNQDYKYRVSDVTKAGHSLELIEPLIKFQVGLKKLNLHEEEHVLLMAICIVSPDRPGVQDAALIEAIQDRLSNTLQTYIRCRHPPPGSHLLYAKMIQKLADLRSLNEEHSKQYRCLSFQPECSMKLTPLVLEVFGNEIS
Voltage-gated inwardly rectifying potassium channel KCNH2 (Homo sapiens), sequence (Q12809 whole entry, looked up): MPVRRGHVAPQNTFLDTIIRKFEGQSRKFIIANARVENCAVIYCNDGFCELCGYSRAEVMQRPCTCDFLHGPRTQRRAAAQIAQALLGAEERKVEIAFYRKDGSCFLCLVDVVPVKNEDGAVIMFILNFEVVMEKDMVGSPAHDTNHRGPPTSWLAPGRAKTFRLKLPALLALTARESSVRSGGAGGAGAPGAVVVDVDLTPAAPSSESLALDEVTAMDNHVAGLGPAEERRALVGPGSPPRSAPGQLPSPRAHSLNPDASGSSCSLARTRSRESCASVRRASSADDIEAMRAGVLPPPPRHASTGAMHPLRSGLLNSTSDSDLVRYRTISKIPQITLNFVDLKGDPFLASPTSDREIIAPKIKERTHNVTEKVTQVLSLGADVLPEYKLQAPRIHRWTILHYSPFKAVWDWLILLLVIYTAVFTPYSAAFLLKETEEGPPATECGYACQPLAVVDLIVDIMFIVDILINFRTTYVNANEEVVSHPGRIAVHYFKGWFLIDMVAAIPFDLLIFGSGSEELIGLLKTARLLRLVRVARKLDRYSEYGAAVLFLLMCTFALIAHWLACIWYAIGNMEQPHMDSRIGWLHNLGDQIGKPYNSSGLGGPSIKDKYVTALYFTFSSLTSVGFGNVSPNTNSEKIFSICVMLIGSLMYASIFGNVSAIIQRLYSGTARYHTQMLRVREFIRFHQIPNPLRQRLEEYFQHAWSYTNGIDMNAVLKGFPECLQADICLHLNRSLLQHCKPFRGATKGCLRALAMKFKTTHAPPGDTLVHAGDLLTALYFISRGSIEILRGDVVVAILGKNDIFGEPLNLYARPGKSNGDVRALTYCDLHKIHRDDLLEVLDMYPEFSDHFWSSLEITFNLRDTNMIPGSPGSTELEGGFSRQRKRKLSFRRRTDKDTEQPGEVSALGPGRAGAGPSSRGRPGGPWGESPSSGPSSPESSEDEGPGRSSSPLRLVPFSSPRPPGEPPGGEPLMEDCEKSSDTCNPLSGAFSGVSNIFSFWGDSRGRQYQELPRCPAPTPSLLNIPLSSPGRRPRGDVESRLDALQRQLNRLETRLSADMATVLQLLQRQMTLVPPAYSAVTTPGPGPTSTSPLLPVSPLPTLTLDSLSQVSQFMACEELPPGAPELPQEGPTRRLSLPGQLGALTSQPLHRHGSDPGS

Consider `COC(C)(C)CCCC(C)C/C=C/C(C)=C/C(=O)OC(C)C` (configuration not stated), for which the outcome in [1] and in test [4] was inactive. In addition, the max response in [2] was 13.2%; in [5] it was 2.28% and 4.86%; in test [6], -11.7% (inactive) and -5.86% (inactive). Further, the Potency entry in test [3] and in test [8] was “inactive” each time. The activity change % (negative = inhibition) in [7] is -7.54% (inactive) and 20% (inactive).

For `C=CC(=O)NCNC(=O)C=C`, the compound was called inactive in [1] and in test [10]. Further, the Potency entry in test [9], in test [3] and in test [8] was “inactive” in each case. Also, the max response in [2] is 1.23% and 0.699%; in test [5] it was -7% and 1.5%; in test [6] it was 10.7% (inactive) and -13.1% (inactive). For the same compound, the activity change % (negative = inhibition) in test [7] was -12.9% (inactive) and 1.41% (inactive).

For `COc1ccc(C(c2ccc(OC)cc2)C(Cl)(Cl)Cl)cc1`, the result in test [1], in [10] and in test [4] was inactive. Besides, the Potency entry in test [9] is “inactive and 28.2 µM (active)”; in [8], 10 µM (active) and 22.4 µM (active). Moreover, the max response is -3.69% and 8.92% in test [5]; -30.1% (inactive) and -25% (inactive) in test [6]. For the same compound, the activity change % (negative = inhibition) in test [7] is 0.506% (inactive) and -1.09% (inactive) and 26% (inactive).

On to `CCCCOC(=O)c1ccccc1C(=O)OCc1ccccc1`, for which the compound was classed as inactive in [1] and in test [4]. In addition, the max response was -17.6% and 5.59% in test [2]; -7.26% and -17.3% in test [5]; 2.44% (inactive) and -9.61% (inactive) in [6]. Also, the Potency entry in test [3] is “inactive”. For the same compound, in test [7], the activity change % (negative = inhibition) was 11.3% (inactive).

Consider `O=C(O)c1cc(Oc2ccc(C(F)(F)F)cc2Cl)ccc1[N+](=O)[O-]`, for which the call in test [1] and in [4] was inactive. In addition, the max response is 11.8% in test [2], -4.23% in [5] and -9.38% (inactive) in test [6]. The Potency result in [3] was “inactive”. The activity change % (negative = inhibition) in test [7] was -21.5% (inactive).

Take `O=C(Nc1ccccc1-c1ccc(Cl)cc1)c1cccnc1Cl`: the compound was called inactive in [1], in [10] and in test [4]. Moreover, the max response was -4.9% in test [5] and -14.2% (inactive) in test [6].

For the compound `O=[N+]([O-])/N=C1\NCCN1Cc1ccc(Cl)nc1`, the result in test [1] and in test [4] was inactive. Also, the Potency entry in test [9], in [3] and in test [8] was “inactive” in each case. Further, the max response is -17.3% in test [2], -10.6% in [5] and -0.806% (inactive) in [6].

Turning to `OCCCBr`, the outcome in [1], in test [10] and in test [4] was inactive. The Potency entry in test [9], in [3] and in [8] was “inactive” throughout. Moreover, the max response in test [2] was -10.8%; in [5], -9.62%; in [6], -5.03% (inactive). In test [7], the activity change % (negative = inhibition) was -1.82% (inactive).

For `O=S(=O)(O)C(F)(F)C(F)(F)C(F)(F)C(F)(F)C(F)(F)C(F)(F)C(F)(F)C(F)(F)F`, the call in test [1], in test [10] and in [4] was inactive. Moreover, the Potency entry in test [9] and in test [3] was “inactive” each time. Moreover, the max response was -11.4% and -1.61% in test [2]; -5.97% and -3.14% in test [5]; -2.01% (inactive) and 4.02% (inactive) in test [6]. Moreover, the activity change % (negative = inhibition) in test [7] was -0.756% (inactive).

Turning to `Cc1cc(O)ccc1Cl`, the compound was classed as inactive in test [1], in test [10] and in test [4]. The Potency result in test [9], in [3] and in [8] was “inactive” in each case. Besides, the max response in test [2] is -6.7%; in test [5], 3.81%; in [6], -4.22% (inactive). Also, the activity change % (negative = inhibition) in [7] was 1.27% (inactive).

On to `CCCCCC[C@H]1C(=O)O[C@H](C)[C@H](NC(=O)c2cccc(NC=O)c2O)C(=O)O[C@@H](C)[C@@H]1OC(=O)CC(C)C`, for which the result in test [4] was inactive.

For the origin of these results see PubChem BioAssay (NCATS).
